Measured values reported in PubChem BioAssay (NCI).
Compounds without any hit were thinned out: in the full panel of roughly 83,000, 20% have a hit.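 Growth was measured after 48 h exposure to one concentration of compound in 96-well plates. Values under 10 count as active.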 Values without a mark were called inactive. Active and inactive are the calls of the source.

Columns and labels:
Test in all cases: NCI-60 one-dose screen, 48 h (100 = growth as untreated, 0 = no growth, -100 = all killed)
Conditions in all cases: 10 µM unless noted
DU-145 prostate = system: DU-145 prostate
K-562 leukemia = system: K-562 leukemia
MALME-3M melanoma = system: MALME-3M melanoma
MDA-MB-231 breast = system: MDA-MB-231 breast
RXF 393 renal = system: RXF 393 renal
SF-268 CNS = system: SF-268 CNS
SF-295 CNS = system: SF-295 CNS
SF-539 CNS = system: SF-539 CNS
UACC-257 melanoma = system: UACC-257 melanoma
M14 melanoma = system: M14 melanoma
HCT-15 colon = system: HCT-15 colon
HT29 colon = system: HT29 colon
SNB-75 CNS = system: SNB-75 CNS
SNB-19 CNS = system: SNB-19 CNS
U251 CNS = system: U251 CNS
PC-3 prostate = system: PC-3 prostate
SK-MEL-5 melanoma = system: SK-MEL-5 melanoma
UACC-62 melanoma = system: UACC-62 melanoma
LOX IMVI melanoma = system: LOX IMVI melanoma
SK-MEL-28 melanoma = system: SK-MEL-28 melanoma

Row | SMILES | growth (DU-145 prostate) | growth (K-562 leukemia) | growth (MALME-3M melanoma) | growth (MDA-MB-231 breast) | growth (RXF 393 renal) | growth (SF-268 CNS) | growth (SF-295 CNS) | growth (SF-539 CNS) | growth (UACC-257 melanoma) | growth (M14 melanoma) | growth (HCT-15 colon) | growth (HT29 colon) | growth (SNB-75 CNS) | growth (SNB-19 CNS) | growth (U251 CNS) | growth (PC-3 prostate) | growth (SK-MEL-5 melanoma) | growth (UACC-62 melanoma) | growth (LOX IMVI melanoma) | growth (SK-MEL-28 melanoma)
1 | NC1=NN=C(N)C1=Cc1cc2ccccc2n2nnnc12 | 100% | 92.9% | 108% | 95.5% | 110% | 98.6% | 99.3% | 102% | 98.3% | 111% | 104% | 104% | 94.3% | 95.8% | 89% | 86.6% | 101% | 93.2% | 85.1% | –
2 | Cc1ccccc1NS(=O)(=O)c1cccc(C(=O)Nc2ccc(Br)cc2)c1 | 57.8% [25 µM] | 23.1% [25 µM] | 18% [25 µM] | 56% [25 µM] | 60.7% [25 µM] | 36.5% [25 µM] | 19.7% [25 µM] | 57.3% [25 µM] | 27.4% [25 µM] | 35.5% [25 µM] | 37.3% [25 µM] | 47.8% [25 µM] | 53.7% [25 µM] | 42.9% [25 µM] | 53% [25 µM] | 27.3% [25 µM] | -38.9% [25 µM] (active) | 25.9% [25 µM] | 39.2% [25 µM] | 60% [25 µM]
3 | CCNC(=O)Oc1ccc(/C(=C(\C)c2ccccc2)c2ccc(OCCN(CC)CC)cc2)cc1 | 95.4% | 18.9% | 81.1% | 87.2% | 70.6% | 80.1% | 43.5% | 60.9% | -0.741% (active) | 39.7% | 16.5% | 15.3% | 78.5% | 86.9% | 68.2% | 70.8% | 34.4% | 59.1% | 65.3% | –
4 | Cc1ccc(S(=O)(=O)Nn2c3c(cc(-c4nc5ccccc5s4)c2=O)CCCCCC3)cc1 | 105% | 98.4% | 88.3% | 93.2% | 101% | 96% | 97.2% | 100% | 97.3% | 99% | 97% | 112% | 91.9% | 99.2% | 99.9% | 99.7% | 96.2% | 84.4% | 95.9% | –
5 | Fc1ccc2c(-c3cncn3CCc3ccccc3)c[nH]c2c1 | 104% | 74.6% | 91.4% | 87.8% | 79.6% | 83.9% | 83.5% | 94.6% | 94.6% | 90.8% | 95.7% | 85.4% | 47.7% | 85.1% | 91.9% | 86.8% | 90.2% | 73.3% | 94.8% | –
6 | C=C1C(=O)O[C@H]2[C@H]1CC/C(C(=O)NCCCCCNC(=O)/C1=C/CC[C@@]3(C)O[C@H]3[C@H]3OC(=O)C(=C)[C@@H]3CC1)=C\CC[C@@]1(C)O[C@@H]21 | 104% | 114% | 96.2% | 106% | 110% | 96.1% | 105% | 105% | 97.7% | 92.3% | 95.5% | 102% | 103% | 102% | 99.3% | 91.6% | 100% | 97.9% | 99.9% | –
7 | C=C(C)[C@@H]1CC[C@]2(C(=O)N3CCN(C)CC3)CC[C@]3(C)[C@H](CC[C@@H]4[C@@]5(C)C/C(=C/c6cccnc6)C(=O)C(C)(C)[C@@H]5CC[C@]43C)[C@@H]12 | 74% | 21.9% | 71.4% | 74.9% | 52.2% | 72.7% | 87.3% | 74.5% | 66.6% | 69.5% | 44.5% | 20.9% | 79.7% | 68.7% | 52.3% | 18.6% | 68.6% | 81.4% | 78.7% | 83.1%
8 | O=C(Cc1ccc(/C=C/C(=O)c2ncc[nH]2)cc1)Nc1ccc(Cl)cc1 | 18.4% | 8.02% (active) | 89.3% | 22.3% | 49.7% | 12% | 8.31% (active) | -23.1% (active) | 78.7% | 63.6% | -25% (active) | 0.843% (active) | 25.3% | 4.9% (active) | -60.6% (active) | 39% | 52.5% | 41.2% | -37.1% (active) | –
9 | Cc1ccc(-n2c3c(c(-c4ccccc4)c2-c2ccccc2)C2=NCCN2C=N3)cc1 | 95% | 64.2% | 97.9% | 80.5% | 101% | 96.2% | 99.2% | 95.4% | 104% | 95.7% | 81.3% | 88% | 70.5% | 88.5% | 92% | 76.8% | 68.1% | 75.1% | 93.6% | –
10 | COc1cc2nc(-c3ccc(Cl)cc3)cc(OCCCN3CCCCC3)c2cc1OC | 40.9% | 14.3% | 46.1% | 27.4% | 39.1% | 57.5% | -51.3% (active) | 49.5% | -0.848% (active) | -28.2% (active) | 17.4% | 18.1% | 18.2% | 70.5% | 48.7% | 42.9% | -18.5% (active) | -32.6% (active) | -45.2% (active) | 60%
11 | CCOC(=O)[C@@H](C)C[C@H](Cc1ccccc1)NC(=O)c1csc([C@@H](C[C@H](C(C)C)N(C)C(=O)[C@@H](NC(=O)[C@H]2C[C@H](O[Si](C)(C)C(C)(C)C)CCN2C)C(C)C)OC(C)=O)n1 | -21.4% [9.25 µM] (active) | 3.46% [9.25 µM] (active) | 18.1% [9.25 µM] | -34.7% [9.25 µM] (active) | -10.3% [9.25 µM] (active) | 4.82% [9.25 µM] (active) | -15.6% [9.25 µM] (active) | -49.7% [9.25 µM] (active) | 21.3% [9.25 µM] | -42.2% [9.25 µM] (active) | -6.05% [9.25 µM] (active) | -71.7% [9.25 µM] (active) | 7.94% [9.25 µM] (active) | 5.09% [9.25 µM] (active) | -17.3% [9.25 µM] (active) | 6.78% [9.25 µM] (active) | -14.5% [9.25 µM] (active) | 4.13% [9.25 µM] (active) | 4.27% [9.25 µM] (active) | –
12 | O=S(=O)(NCCCNc1nccc(-c2c(-c3cccc(F)c3)nc3sccn23)n1)c1cccc2ccccc12 | 49.9% | 15.2% | 78.7% | 4.05% (active) | 62.9% | 44.5% | 34.6% | 72.8% | 72.9% | 42.7% | 18% | 1.97% (active) | 86.5% | 69% | 59.1% | 41.2% | 31.8% | 24.3% | 20.9% | –
13 | COc1cc(NC(C)CCCNC(=O)CCC(=O)NCCCNCCCCCCCCNCCCNC(=O)CCC(=O)NCCCC(C)Nc2cc(OC)cc3cccnc23)c2ncccc2c1 (centres undefined) | 66.7% | 45.1% | 40.2% | 44% | 67.9% | 52.2% | 85.5% | 69% | 36.3% | 84.4% | 108% | 67.5% | 54.2% | 57.9% | 35.1% | 77.6% | 97.1% | 84.2% | 35.7% | –
14 | COc1cc2c(cc1OC)C(=O)/C(=C/c1cc(C)c(O)c(C)c1)S2 | 25.3% | 12% | 71.7% | 56.9% | -6.02% (active) | 72.9% | 18.4% | -3.74% (active) | 70.7% | 19.1% | 18.7% | 83.2% | 24% | 38.7% | 27.2% | 38.4% | 21.3% | 43.3% | 44.2% | –
15 | C=C1C(=O)O[C@H]2[C@H]1CC/C(CNC(=O)CCc1ccc(OC)cc1)=C\CC[C@@]1(C)O[C@@H]21 | 24.2% | 19.4% | 69.2% | 65.8% | 44.6% | 79.5% | 91.9% | 31.1% | 53.1% | 42.5% | 37.1% | 12.1% | 116% | 80.3% | 87.9% | 72.1% | 92.8% | 47.3% | 70.3% | 59.5%
